Screens from PubChem.
The entries come from a sample that favours hits as a whole.
CtBP-E1A inh: CtBP/E1A binding inhibition; AID 651724; AlphaScreen GST-E1A/His-CtBP binding, 1536-well; active compounds read low; activity change, % (concentration not given with the values); 340,000 compounds, 0.49% hits; in the data active = activity change below about -65%; inconclusive = mostly about -30% to -63%
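AlphaScreen with 125 nM GST-E1A and 125 nM His-CtBP (5X stocks) in Tris pH 8.0, 300 mM NaCl, BSA, Tween 20, TCEP. Compounds preincubated 2 h at 37 deg C, then glutathione donor/nickel acceptor beads added for 1 h at 37 deg C in dark.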
Six1-Eya2 blk: blocks human Six1 binding to Eya2. Q15475+O00167. AlphaScreen GST-Six1/His-Eya2 binding, biochemical; active compounds read low. activity change, % (test concentration not listed). 360,000 compounds, 0.56% hits. AID 651725; in the data active = activity change below about -65%; inconclusive = mostly about -30% to -63%
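Homogeneous AlphaScreen proximity assay pairing GST-Six1 with His-tagged Eya2 (added as 5X mix: 250 nM and 500 nM) in 50 mM Tris pH 8.0, 300 mM NaCl, 1 mM TCEP. Glutathione donor and nickel acceptor beads; 1 h, 37 °C, dark.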
Eya2 inh: Eya2 (human) phosphatase inhibition. recombinant Eya2, OMFP fluorescence dephosphorylation (OMFP is methylfluorescein phosphate). Potency, µM (doses to about 76.9 µM), inactives show top-dose activity, negative = inhibition, actives largely listed as inhibitors. 330,000 compounds, 0.006% hits. AID 488837; also: potency is read from the fitted curve at half-maximal effect
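Eya2 (0.2 uM) preincubated 10 min at ambient with compound, then OMFP substrate added at 50 uM; 10 min reaction in 50 mM HEPES pH 7.5, 50 mM NaCl, 5 uM MgCl2, 0.05% BSA, 1 mM DTT. Fluorescence read at Ex 485/Em 525 nm.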
Apoferritin bind: candidate novel general anesthetic via apoferritin binding; Potency, µM (series often up to 77.5 µM), for inactives: at the highest dose activity change, negative = displacement, actives largely listed as inhibitors; 350,000 compounds, 0.074% hits; apoferritin/1-aminoanthracene competitive binding, fluorescence; also: potency is read from the fitted curve at half-maximal effect; nearly all actives have a fitted effect of over 20% in size
Target sequence (P02791 2-175 limits assumed): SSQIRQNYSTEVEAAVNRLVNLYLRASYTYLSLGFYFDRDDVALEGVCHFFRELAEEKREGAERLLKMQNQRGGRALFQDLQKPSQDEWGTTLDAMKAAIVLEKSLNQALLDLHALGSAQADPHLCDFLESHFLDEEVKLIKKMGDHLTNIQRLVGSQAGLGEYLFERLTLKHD
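In PBS, apoferritin at 10 uM is loaded with 1-AMA from a 50% saturated solution. After 10 min of compound exposure at ambient temperature, reduced 535 nm fluorescence indicates probe displacement.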
GALK inh: galactokinase (human) inhibition | P51570 | Purified GALK, Kinase-Glo residual ATP luminescence | Potency, µM (doses to about 57.5 µM), without a hit: top-dose activity change, negative = inhibition, most hits filed as inhibitors | 270,000 compounds, 0.007% hits; also: potency is read from the fitted curve at half-maximal effect
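5 nM enzyme, 35 uM ATP, 100 uM galactose, 20 mM HEPES pH8.0, 5 mM MgCl2; 1 h RT; residual ATP by Kinase-Glo Plus luminescence, qHTS format.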
KDM4E inh: JMJD2E (human) inhibition | B2RXH2 | JMJD2E catalytic domain, FDH-coupled NADH fluorescence (FDH is formaldehyde dehydrogenase) | Potency, µM (series often up to 57.1 µM), for the others: at the highest dose activity change, negative = inhibition, most hits filed as inhibitors | 230,000 compounds, 1.6% hits; active = well fitted inhibition curve with a large enough effect, not every such curve was filed as active; inconclusive = small, poorly fitted or top-dose-only effect, or another doubt; inactive = no such curve, though single readings can be large or run the other way;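 also: potency is read from the fitted curve at half-maximal effect; 0% = wells with enzyme and -100% = buffer wells without enzyme; nearly all actives have a fitted effect of over 50% in size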
Target sequence (B2RXH2 1-337 limits assumed): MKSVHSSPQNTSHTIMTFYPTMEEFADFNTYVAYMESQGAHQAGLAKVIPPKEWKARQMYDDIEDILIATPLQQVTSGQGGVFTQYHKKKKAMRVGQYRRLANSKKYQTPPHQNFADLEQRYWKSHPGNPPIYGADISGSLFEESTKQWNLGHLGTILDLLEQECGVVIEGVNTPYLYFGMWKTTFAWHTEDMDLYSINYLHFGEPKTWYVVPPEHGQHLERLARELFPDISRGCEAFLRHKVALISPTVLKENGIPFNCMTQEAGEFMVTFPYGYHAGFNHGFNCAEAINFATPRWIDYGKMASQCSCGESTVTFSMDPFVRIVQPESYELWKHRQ
* marks the source's active call; other numbers are inactive results; ? = inconclusive; . = no result given; ! = not active in a repeat. Unless noted, calls follow the shape of the dose curve; as a rule, active = well fitted curve in the direction sought with a large enough effect; inconclusive = small, poorly fitted or top-dose-only effect, or another doubt; inactive = no such curve, though single readings can be large; an effect the other way counts as inactive or inconclusive. Unless noted, % is scaled to controls: 0 for no effect and ±100 for the full control effect.

SMILES	CtBP-E1A inh	Six1-Eya2 blk	Eya2 inh	Apoferritin bind	GALK inh	KDM4E inh
O=C(CSc1ccc(-c2ccccn2)nn1)NCc1ccc(Cl)cc1	-70.2*	?	-11.0%	-11.4%	1.0%	-3.3%
O=C(CNC1CCCCCC1)Nc1ccc(N2CCCC2)cc1	.	.	-0.1%	-22.4%	.	-6.4%
COc1ccc(S(=O)(=O)N(C(=O)C(C)C)c2ccc3oc(=O)sc3c2)cc1	-7.2	-12.9	6.3%	?	-2.3%	-8.5%
CC1=NN(c2ccccc2)C(=O)C1N=Nc1ccc(N)cc1 (stereo not given)	?	-70.6*	-3.8%	7.6%	5.1%	14.1µM*
COC(=O)CCCC1=CC2=C(c3ccccc3)C(=O)C(C)(OC(=O)C3CCCC3)C(=O)C2=CN1CCN1CCOCC1 (stereo not given)	0.2	-1.2	10.5%	-7.2%	2.3%	3.16µM*!
c1cncc(CNc2ncncc2-c2ccc3c(c2)OCO3)c1	.	.	.	3.1%	.	?
COc1ccc(/C=N/Nc2nccnc2Cl)c(OC)c1	.	-0.4	-3.4%	-14.7%	11.5%	-8.9%
CCN(CCCNc1cc2c(c(N)c1S(=O)(=O)O)C(=O)c1ccccc1C2=O)c1ccccc1	-15.6	-65.3*	.	.	.	.
CC(C)Cc1nc2ccc(N)cc2[nH]1	-10.8	3.3	-8.6%	-4.9%	-1.3%	35.5µM*
O=C(NC(C(=O)N/N=C/c1cc([N+](=O)[O-])ccc1O)c1n[nH]c(=O)c2ccccc12)c1ccccc1 (stereo not given)	-87.8*	-90.1*	-3.6%	-11.1%	3.7%	.
O=C(CSc1ccc(-c2ccco2)nn1)N1CCCC1	-7.0	6.5	-6.1%	-5.2%	3.1%	?
Cc1ccc(C)n1-c1ccc(N2CCOCC2)cc1	-8.6	-8.3	-5.1%	5.8%	1.2%	?
COc1ccc(CC(N)c2csc(NC(=O)NCc3ccccc3)n2)cc1 (stereo not given)	-21.5	-23.1	.	.	.	.
O=c1cc(-c2ccc(O)cc2)oc2cc(OC3OC(CO)C(O)C(O)[C@H]3O[C@@H]3OC[C@@](O)(CO)C3O)cc(O)c12 (stereo not given in full)	.	.	.	-20.2%	.	?
COc1ccc(Cc2nnc(N/N=C/c3ccc(O)cc3)[nH]c2=O)cc1OC	-91.2*	-81.7*	-1.7%	-11.2%	-0.8%	14.1µM*
Cc1cccc(-c2nnn3c2nc(NCc2ccccc2)c2ccccc23)c1	.	.	.	41.0%	.	.
COc1ccc(C2CC(=O)Oc3c(C(CCN4CCOCC4)c4ccc5c(c4)OCO5)c(OC)cc(OC)c32)cc1 (stereo not given)	.	.	.	6.1%	.	.
COc1ccc(OC)c(Nc2nc(-c3sc(N)nc3C)cs2)c1	-67.6*	?	-13.6%	-6.2%	0.4%	-11.6%
Cc1ccccc1C(=O)Nc1ccc2c(C#N)c3nc4ccccc4nc3n2c1	-70.6*	?	1.2%	4.6%	1.3%	?
O=Nc1c(O)[nH]c2ccc(F)cc12	-4.6	-13.5	-7.8%	-6.9%	-0.8%	3.4%
Cc1cc([N+](=O)[O-])nn1CC(=O)N/N=C/c1ccccc1O	?	-92.4*	9.7%	2.2%	-3.3%	7.94µM*
C=CCN(C(C(=O)OC)C(C)C)S(=O)(=O)CCl (stereo not given)	.	.	.	-3.1%	.	.
COc1ccc(NCc2cccn2-c2nnc(N3CCCCC3)s2)cc1OC	.	.	.	-2.5%	.	.
Cc1nnc(N/N=C/c2ccc(-c3ccc(Br)cc3)o2)n1N	-5.7	-25.4	0.1%	?	-1.0%	5.62µM*
Cc1cccc(NC(=O)CCC(=O)N/N=C/c2ccc(O)cc2O)c1	-83.9*	?	0.9%	-3.1%	.	.
COc1ccc(CCNC(=O)Cn2c(=O)nc(-c3ccccc3)c3ccccc32)cc1OC	.	.	.	33.1%	.	.
CCN1C(=O)/C(=C2/C=Cc3ccccc3N2CC)SC1=S	.	-83.9*	-20.3%	?	7.7%	-4.8%
